AmpC inh no detg – qHTS Inhibitors of AmpC Beta-Lactamase (assay without detergent); AID 485341, 2010; 330,000 tested, 0.52% active; Potency, µM (titrated, usually from 57.1 µM), usual class: inhibitors; AmpC nitrocefin hydrolysis, absorbance 480 nm, 0.0001% Triton; also: nearly all actives have a fitted effect of over 20% in size
Target sequence (P00811 whole entry, looked up): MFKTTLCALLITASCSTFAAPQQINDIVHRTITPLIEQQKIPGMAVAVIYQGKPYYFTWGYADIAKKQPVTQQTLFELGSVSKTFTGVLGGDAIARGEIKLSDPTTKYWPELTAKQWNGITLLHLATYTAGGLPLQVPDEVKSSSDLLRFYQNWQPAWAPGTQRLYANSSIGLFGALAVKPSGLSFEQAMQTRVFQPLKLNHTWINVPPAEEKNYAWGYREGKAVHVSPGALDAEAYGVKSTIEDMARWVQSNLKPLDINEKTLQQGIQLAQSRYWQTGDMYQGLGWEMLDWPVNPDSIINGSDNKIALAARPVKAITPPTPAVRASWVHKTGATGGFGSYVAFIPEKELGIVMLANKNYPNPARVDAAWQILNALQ
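AmpC (5.3 nM in the dispensed reagent) in 20 mM phosphate pH 7.0 with 0.01% (detergent screen) or 0.0001% Triton X-100 was preincubated with compounds for 15 min at room temperature. Nitrocefin was then added from an 800 uM solution, and hydrolysis was followed at 480 nm.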
Sm TGR block – qHTS Assay for the Inhibitors of Schistosoma Mansoni Peroxiredoxins; Schistosoma mansoni thioredoxin glutathione reductase (TGR), Q962Y6; purified TGR, DTNB reduction, TNB absorbance 405 nm; Potency, µM (top dose mostly 114 µM), most hits filed as inhibitors; 360,000 tested, 3% active; also: nearly all actives have a fitted effect of over 60% in size
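Kinetic colorimetric format: TGR-catalysed, NADPH-driven DTNB reduction monitored via TNB absorbance. Enzyme dispensed at 20 nM; compound exposure 15 min at room temperature before reaction start.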
Giardia FBPA inh – qHTS Assay for Inhibitors of Fructose-1,6-bisphosphate Aldolase from Giardia Lamblia; purified Giardia FBPA; Potency, µM (top dose mostly 59.6 µM), most hits filed as inhibitors; 290,000 tested, 0.71% active; AID 2451, 2010; also: nearly all actives have a fitted effect of over 55% in size
Target sequence (A8B2U2 whole entry, looked up): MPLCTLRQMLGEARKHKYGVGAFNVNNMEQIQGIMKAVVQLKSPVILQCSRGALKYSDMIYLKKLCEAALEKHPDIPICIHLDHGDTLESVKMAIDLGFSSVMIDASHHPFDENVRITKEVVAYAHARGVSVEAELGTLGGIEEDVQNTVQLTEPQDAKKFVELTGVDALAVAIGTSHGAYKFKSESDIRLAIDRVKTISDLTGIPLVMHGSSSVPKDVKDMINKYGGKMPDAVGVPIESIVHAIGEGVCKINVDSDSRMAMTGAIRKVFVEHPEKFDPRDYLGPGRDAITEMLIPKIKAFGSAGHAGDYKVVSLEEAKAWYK
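Giardia FBPA (40 nM reagent) was preincubated 10 min at RT with compound (up to 57.5 uM final), then substrate plus GAPDH/TPI/NAD/arsenate coupling system with diaphorase/resazurin was added; resorufin fluorescence (525/598 nm) was read after 20 min.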
AmpC detergent – qHTS Inhibitors of AmpC Beta-Lactamase (assay with detergent) | P00811 | AmpC hydrolysis of nitrocefin, absorbance 480 nm, 0.01% Triton | Potency, µM (top dose mostly 114 µM), most hits filed as inhibitors | 370,000 tested, 0.041% active | AID 485294, 2010; also: nearly all actives have a fitted effect of over 25% in size
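20 mM phosphate pH 7.0 + 0.01% (detergent screen) or 0.0001% Triton X-100; 5.3 nM AmpC reagent; cpd preinc 15 min RT; nitrocefin (800 uM stock) to start; A480 q20 s × 4 min; Activity was normalised to no-enzyme and no-compound control wells.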
Each line names hits and unclear results; the compound was inactive in the other large screens. Hits are enriched below; roughly 3.6% of the tested compounds scored in any of these assays. Calls follow the shape of the dose curve; as a rule, active = well fitted curve in the direction sought with a large enough effect; inconclusive = small, poorly fitted or top-dose-only effect, or another doubt; inactive = no such curve, though single readings can be large; an effect the other way counts as inactive or inconclusive.

Cc1oc(-c2ccccc2Cl)nc1CS(=O)(=O)CC(=O)NC1CCCC1	Sm TGR block 45µM
CSc1cccc(NC(=S)N2CCC(N(C)C3CCCCC3C)CC2)c1 (stereo not given)	Sm TGR block 22.4µM
Oc1ccc(/C=N/N2CCCCC2)c(O)c1O	Sm TGR block 35µM, Giardia FBPA inh 2.8µM
CC(C)Cn1c(C(C)NC(=O)Cc2ccccc2)nc2ccccc21 (stereo not given)	AmpC inh no detg 1.58µM, AmpC detergent inconclusive
COc1ccc(C2C(C(=O)c3ccccc3)N3c4ccccc4C=CC3C2[N+](=O)[O-])cc1 (stereo not given)	Sm TGR block 40µM
CN(C)S(=O)(=O)c1ccccc1N=C=S	Sm TGR block 15.8µM
O=c1c(O)c(-c2ccc(O)c(O)c2)oc2c(O)c(O)cc(O)c12	Giardia FBPA inh 7.06µM (no result: AmpC inh no detg, Sm TGR block, AmpC detergent)
OC1CCN(Cc2ccc3ccccc3c2)CC1	Giardia FBPA inh inconclusive
Cc1ccc(NC(=O)NC2CC(=O)N(c3ccc4c(c3)OCCO4)C2)c(C)c1 (stereo not given)	AmpC detergent inconclusive (no result: Giardia FBPA inh)
C=CCOC(=O)C1=C[C@@H](c2ccc(Br)cc2)C[C@@H](OCc2ccc(CO)cc2)O1	Sm TGR block inconclusive
COc1cccc(C2C(C(N)=O)=C(C)Nc3ncnn32)c1 (stereo not given)	none (no result: AmpC inh no detg, Giardia FBPA inh)
O=C1CC(N2CCSCC2)C(=O)N1c1cccc(Br)c1 (stereo not given)	Sm TGR block 44.7µM
NC1=NC(=O)/C(=C\c2ccc(-c3ccc(Cl)cc3)o2)S1	none
Cc1ccc(S(=O)(=O)CNC(=S)c2ccc3ccccc3c2)cc1	Sm TGR block 3.2µM
CC(C)=NOc1cc(NC(=O)CCl)cc([N+](=O)[O-])c1	Sm TGR block 11µM
COc1cccc(NC(=O)Cn2cc3c(n2)CCCCC3)c1	AmpC detergent inconclusive
Cc1nnc(N2C(=O)c3cccc4c([N+](=O)[O-])ccc(c34)C2=O)s1	Sm TGR block 4.5µM
CCOc1ccc(OCC(=O)c2c(O)c3ccccc3oc2=O)cc1	Sm TGR block 17.8µM, Giardia FBPA inh inconclusive
O=C(Nc1ccc(C(=O)N2CCCCC2)cc1)c1ccccc1Cl	none (no result: Giardia FBPA inh)
COc1ccccc1C1CC(c2ccccc2)=NN1C(=S)Nc1ccccc1 (stereo not given)	none
CS(=O)(=O)N(CC(=O)O)c1cc(C(F)(F)F)ccc1Cl	none (no result: Giardia FBPA inh)
CCCNC(=O)CS(=O)(=O)Cc1nc(-c2cccc(OC)c2)oc1C	Sm TGR block 22µM, AmpC detergent inconclusive
Cc1nc(SC2CC(=O)N(c3ccccc3)C2=O)nc2c1CCCC2 (stereo not given)	none
CCCn1c(/C=C/c2ccco2)nc2ccccc21	Sm TGR block 20µM
CCN(CC)CCC[C@H](C)Nc1c2ccc(Cl)cc2nc2ccc(OC)cc12	none (no result: AmpC inh no detg, Sm TGR block, AmpC detergent)
O=[N+]([O-])c1c(NCCO)cc(N2CCC3(CC2)OCCO3)c2nonc12	Giardia FBPA inh inconclusive
COCCn1c(C)cc(O)c(C(c2ccc(Cl)cc2)N2CCCCC2)c1=O (stereo not given)	Sm TGR block 10µM (no result: AmpC inh no detg, Giardia FBPA inh)
COC(=O)c1cccc(-n2c(CCC(=O)O)ccc2-c2ccc(OC)cc2)c1	Sm TGR block 13µM (no result: AmpC inh no detg, Giardia FBPA inh)
N#CC1CC(c2ccccc2)=NN1c1ccccc1[N+](=O)[O-] (stereo not given)	none
CCc1ccccc1NC(=O)NNC(=O)CCc1ccc(OC)cc1	none
COc1ccc(NC(=O)C2CCCN(c3nnc(C)c4c(C)n(-c5ccccc5)nc34)C2)cc1Cl (stereo not given)	none (no result: AmpC inh no detg, Giardia FBPA inh)
CCN(c1ccccc1)S(=O)(=O)c1ccc(C(=O)N2CCN(c3ccccc3)CC2)cc1	none (no result: Sm TGR block, Giardia FBPA inh, AmpC detergent)
CCC(=O)Oc1ccc(NC(=O)CSCc2ccccc2)cc1	none
O=C1C2C3C=CC(C2C(=O)N1c1ccc(O)cc1)C1C2C(=O)N(c4ccc(O)cc4)C(=O)C2C31 (stereo not given)	Sm TGR block 50µM
COc1ccc(NC(=O)CCC(=O)N(Cc2ccc(OC)c(OC)c2)c2nccs2)c(OC)c1	none
CCCC(=O)N1c2nc(-c3ccco3)nn2C2(CCCCC2)[C@@H]2CCCC[C@@H]21	Sm TGR block 35.5µM (no result: AmpC inh no detg, Giardia FBPA inh)
Cc1cccc(C2CC(c3ccc(F)cc3)Nc3nc(N)nn32)c1 (stereo not given)	none
COc1cccc(Cn2c(=O)c(CCc3ccccc3)nc3cnc(N4CCOCC4)nc32)c1	none (no result: AmpC inh no detg, Sm TGR block, AmpC detergent)
CC(Sc1nnc(-c2cccs2)n1-c1ccccc1)C(=O)NCc1ccco1 (stereo not given)	Sm TGR block 44.7µM
CCN(C(=S)Nc1cc(S(=O)(=O)N2CCOCC2)ccc1Cl)c1cccc2ccccc12	Giardia FBPA inh 7.06µM
CC(C)(C)c1cc(CN(CCO)CCO)cc(C(C)(C)C)c1O	Sm TGR block inconclusive, Giardia FBPA inh inconclusive
COc1ccc(NC(=O)c2c(NCc3cccs3)sc3c2CCC(C)C3)c(OC)c1 (stereo not given)	none (no result: AmpC inh no detg, Giardia FBPA inh)
O=C(O)CC(Cc1ccccc1)(C(=O)O)c1ccccc1 (stereo not given)	none
CCCCn1c(SCC(=O)NCc2ccco2)nnc1-c1ccco1	Sm TGR block 44.7µM
CCOc1ccc(OCC(=O)N2CCOCC2)cc1	AmpC detergent inconclusive
CC(C)CC(=O)Nc1ccc(C(=O)CN2CCN(c3ccc(O)cc3)CC2)cc1	Sm TGR block 5.6µM
COc1ccccc1-n1c(=O)c2c3c(sc2n2c(=S)[nH]nc12)CCC3	none
N=C(N)SCc1ncccc1O	Sm TGR block 11µM, Giardia FBPA inh inconclusive
CCN1CCCC1CNC(=O)CS(=O)(=O)Cc1nc(-c2ccccc2C)oc1C (stereo not given)	AmpC detergent inconclusive
CS(=O)(=O)Nc1cccc(C2=NN(S(C)(=O)=O)C(c3ccc4c(c3)OCO4)C2)c1 (stereo not given)	AmpC inh no detg 40µM
COc1ccc(C(=S)NCS(=O)(=O)c2ccc(C)cc2)cc1	Sm TGR block 2.5µM, AmpC detergent inconclusive
Nc1nc(N(Cc2ccccc2)Cc2ccccc2)nc(C(F)(F)F)n1	AmpC detergent inconclusive (no result: Giardia FBPA inh)
CCCn1c(SCC(=O)NCc2ccco2)nnc1-c1ccncc1	none (no result: Sm TGR block)
Cc1ccccc1NC(=O)Cn1c(=O)n(Cc2ccc3c(c2)OCO3)c(=O)c2oc3ccccc3c21	none (no result: AmpC inh no detg, Giardia FBPA inh)
C[C@@H]1[C@H](O)C[C@@]23COC(=O)C2=CCC[C@@H]3[C@@]1(C)CC/C(=C/CO)CO	none (no result: Giardia FBPA inh)
CC(=O)N1CCN(CC(=O)Nc2ccc([N+](=O)[O-])cc2Br)CC1	none
NC(=O)C1=C[C@H](c2ccc(Br)cc2)C[C@H](OCc2ccc(CO)cc2)O1	none
Cc1noc(Cn2c(=O)c3ccccc3n(CC(=O)Nc3ccc(F)cc3F)c2=O)n1	none (no result: AmpC inh no detg, Giardia FBPA inh)
